Structures are written as SMILES. The panel holds about 83,000 compounds, 20% with a hit somewhere; the sample as a whole holds those more often.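 In brief: 96-well plates, 48 h treatment, single concentration, percent growth endpoint.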 Unmarked numbers belong to inactive results. Calls of active or inactive are those of the source. Rule for the calls: active = growth percent below 10; inactive = the rest.

Experimental findings from PubChem BioAssay (NCI) are described below.

Common to all, as to experiment: NCI-60 one-dose screen, 48 h (100 = growth as untreated, 0 = no growth, -100 = all killed)
One assay concerns SK-MEL-2 melanoma. As to conditions: 10 µM unless noted.
Another assay concerns EKVX NSCLC. As to conditions: 10 µM unless noted.
The next assay relates to SN12C renal. As to conditions: 10 µM unless noted.
Another assay concerns UO-31 renal. Particulars: 10 µM unless noted.
Another assay concerns TK-10 renal. Particulars: 10 µM unless noted.
The subject of a further assay is ACHN renal. As to conditions: 10 µM unless noted.
A further assay concerns A498 renal. Particulars: 10 µM unless noted.
The test system of a further assay is CCRF-CEM leukemia. As to conditions: 10 µM unless noted.
The next assay relates to MOLT-4 leukemia. As to conditions: 10 µM unless noted.
The next assay relates to RPMI-8226 leukemia. Particulars: 10 µM unless noted.
The subject of the next assay is OVCAR-8 ovarian. As to conditions: 10 µM unless noted.
For a further assay, the system named is OVCAR-5 ovarian. Particulars: 10 µM unless noted.
The subject of another assay is OVCAR-4 ovarian. Particulars: 10 µM unless noted.
The subject of another assay is SK-OV-3 ovarian. Particulars: 10 µM unless noted.
For a further assay, the system named is IGROV1 ovarian. Particulars: 10 µM unless noted.
For the next assay, the system named is HS 578T breast. Particulars: 10 µM unless noted.
For a further assay, the system named is NCI/ADR-RES ovarian. As to conditions: 10 µM unless noted.
In the next assay the test system is OVCAR-3 ovarian. Particulars: 10 µM unless noted.
The test system of the next assay is SR leukemia. Particulars: 10 µM unless noted.
The test system of another assay is CAKI-1 renal. Particulars: 10 µM.

As to `Cc1cc(N2CCOCC2)nc(N(CCNc2ccnc3cc(Cl)ccc23)Cc2ccco2)n1`, the growth in the assay with SK-MEL-2 melanoma is 23.3%; in the assay with EKVX NSCLC, 56.7%; with SN12C renal, 47.5%; with UO-31 renal it was 24.3%; in the assay on TK-10 renal, 10.9%; in the assay with ACHN renal, 27%. Besides, the growth in the assay on A498 renal was 50.9%; in the assay with CCRF-CEM leukemia, -11.3% (active); with MOLT-4 leukemia, 5.1% (active); with RPMI-8226 leukemia, -21.6% (active); in the assay with OVCAR-8 ovarian, 34.6%; in the assay with OVCAR-5 ovarian, 101%. In addition, the growth with OVCAR-4 ovarian is 37.2%; with SK-OV-3 ovarian it was 91.1%; with IGROV1 ovarian, 40.7%; in the assay on HS 578T breast, 64%; in the assay on NCI/ADR-RES ovarian, 50.8%.

As to `Clc1ccc(CN2COc3c(ccc4cccnc34)C2)cc1Cl`, the growth was 11.8% in the assay on SK-MEL-2 melanoma; 1.43% (active) in the assay on EKVX NSCLC; 19.4% in the assay on SN12C renal; -55.4% (active) in the assay on UO-31 renal; 25.9% in the assay with TK-10 renal; 4.57% (active) in the assay on ACHN renal. In addition, the growth is 52.8% in the assay with A498 renal; -11.1% (active) with CCRF-CEM leukemia; -19.3% (active) with RPMI-8226 leukemia; -24% (active) with OVCAR-8 ovarian; 5.97% (active) in the assay on OVCAR-5 ovarian; 11.6% with OVCAR-4 ovarian. For the same compound, the growth was 13.4% with SK-OV-3 ovarian, -1.22% (active) in the assay with OVCAR-3 ovarian, 55.4% with HS 578T breast and -19% (active) with NCI/ADR-RES ovarian.

With `COc1cccc(C2CC(c3cc(OC)c(OC)c(OC)c3)=NN2)c1` (stereo not given), the growth with SK-MEL-2 melanoma is 94%; in the assay on EKVX NSCLC, 117%; in the assay on SN12C renal, 91.8%; in the assay on UO-31 renal, 94.9%; in the assay on TK-10 renal, 106%; in the assay on ACHN renal, 94.3%. The growth was 82.2% with A498 renal; 81.2% in the assay with MOLT-4 leukemia; 9.95% (active) with SR leukemia; 56.9% in the assay with RPMI-8226 leukemia; 92.9% in the assay on OVCAR-8 ovarian; 98.8% in the assay on OVCAR-5 ovarian. Further, the growth with OVCAR-4 ovarian was 85.5%; in the assay on SK-OV-3 ovarian it was 89.9%; with IGROV1 ovarian it was 99.4%; with HS 578T breast, 111%; in the assay with NCI/ADR-RES ovarian it was 63.4%.

Consider `CCn1cc(/C=C2\Oc3cc(OCC#N)ccc3C2=O)c2cc(OC)ccc21`, for which the growth in the assay with SK-MEL-2 melanoma is 37.5%; with EKVX NSCLC it was 47.8%; in the assay on SN12C renal, 42.4%; in the assay with UO-31 renal it was 45.7%; in the assay with TK-10 renal it was 74.2%; in the assay on ACHN renal it was 54.2%. Also, the growth was 62.4% with A498 renal; 12.9% in the assay with MOLT-4 leukemia; 19.2% in the assay on SR leukemia; 15.1% in the assay with RPMI-8226 leukemia; 21% in the assay on OVCAR-8 ovarian; 62.1% in the assay on OVCAR-5 ovarian. In addition, the growth is 85.6% in the assay on OVCAR-4 ovarian; 43.3% in the assay on SK-OV-3 ovarian; 43.3% with IGROV1 ovarian; -6.84% (active) with OVCAR-3 ovarian; 29.4% in the assay with HS 578T breast; 11.2% in the assay with NCI/ADR-RES ovarian.

On to `COc1ccc2c(c1)nnc1c3cccnc3[nH]c21`, for which the growth in the assay on SK-MEL-2 melanoma is -13.2% (active); with EKVX NSCLC, 34.2%; in the assay with SN12C renal, -22.2% (active); with UO-31 renal, -74.1% (active); with TK-10 renal, 11.8%; with ACHN renal, -10.2% (active). Moreover, the growth is 40.3% in the assay on A498 renal; -0.9% (active) with CCRF-CEM leukemia; -21.6% (active) in the assay on MOLT-4 leukemia; -41.9% (active) with RPMI-8226 leukemia; 3.13% (active) in the assay on OVCAR-8 ovarian; 36.1% in the assay with OVCAR-5 ovarian. Further, the growth in the assay on OVCAR-4 ovarian was 14.8%; with SK-OV-3 ovarian it was 19%; in the assay with OVCAR-3 ovarian it was -51.1% (active); in the assay with HS 578T breast, -24.5% (active); in the assay on NCI/ADR-RES ovarian, 13.8%.

For `CCCCNc1cc(C(=O)O)cc(S(N)(=O)=O)c1Oc1ccccc1`, the growth in the assay on SK-MEL-2 melanoma was 106%; in the assay on EKVX NSCLC, 106%; in the assay with SN12C renal, 97.1%; in the assay on UO-31 renal, 85.4%; in the assay on TK-10 renal it was 104%; with CAKI-1 renal, 89.3%. The growth in the assay with A498 renal was 89.1%; in the assay with CCRF-CEM leukemia it was 105%; in the assay on MOLT-4 leukemia, 110%; in the assay on SR leukemia it was 104%; in the assay on RPMI-8226 leukemia it was 112%; with OVCAR-8 ovarian, 107%. The growth was 105% in the assay on OVCAR-4 ovarian; 108% in the assay with SK-OV-3 ovarian; 109% in the assay with IGROV1 ovarian; 115% with OVCAR-3 ovarian; 98.5% in the assay with HS 578T breast; 99.1% in the assay on NCI/ADR-RES ovarian.

On to `COc1cc(NS(C)(=O)=O)ccc1Cc1c2ccccc2nc2ccccc12`, for which the growth was 104% in the assay with SK-MEL-2 melanoma; 45.3% with EKVX NSCLC; -6.92% (active) in the assay with SN12C renal; -5.05% (active) with UO-31 renal; 23.9% with TK-10 renal; -4.78% (active) in the assay with CAKI-1 renal. In addition, the growth in the assay with A498 renal is -8.76% (active); in the assay with CCRF-CEM leukemia, 3.42% (active); in the assay on MOLT-4 leukemia, 4.35% (active); with SR leukemia, -5.52% (active); in the assay with RPMI-8226 leukemia, 22%; in the assay with OVCAR-8 ovarian it was 2.44% (active). Further, the growth in the assay with OVCAR-4 ovarian is 38.8%; in the assay on SK-OV-3 ovarian, 18%; in the assay on IGROV1 ovarian it was 36.5%; with OVCAR-3 ovarian it was -76.6% (active); in the assay on HS 578T breast it was 48%; in the assay with NCI/ADR-RES ovarian it was 62.3%.

Regarding `C=C1C(=O)O[C@H]2[C@H]1CC/C(COC(=O)c1ccc3ccccc3c1)=C\CC[C@@]1(C)O[C@@H]21`, the growth with SK-MEL-2 melanoma was -70.4% (active); in the assay on EKVX NSCLC, -75.5% (active); with SN12C renal, -54% (active); in the assay with UO-31 renal, -98.9% (active); in the assay with TK-10 renal, -95.9% (active); with ACHN renal, -100% (active). Further, the growth in the assay on A498 renal is 64.1%; in the assay with MOLT-4 leukemia, -14.1% (active); in the assay on RPMI-8226 leukemia, -39.3% (active); in the assay on OVCAR-8 ovarian, -21.4% (active); in the assay with OVCAR-5 ovarian it was -52.9% (active); in the assay on OVCAR-4 ovarian, -36.7% (active). In addition, the growth in the assay with SK-OV-3 ovarian is 82.6%; in the assay on IGROV1 ovarian, -75.1% (active); in the assay on OVCAR-3 ovarian, -93.1% (active); in the assay with HS 578T breast it was 3.13% (active); in the assay on NCI/ADR-RES ovarian, -37.7% (active).

For `CCC(N)(C(=O)O)c1ccc(F)cc1` (stereo not given), the growth in the assay on SK-MEL-2 melanoma is 98%; in the assay on EKVX NSCLC it was 104%; with SN12C renal it was 102%; in the assay with UO-31 renal it was 98.5%; with TK-10 renal, 95.5%; in the assay on ACHN renal, 114%. Besides, the growth was 94.8% with CCRF-CEM leukemia; 90.1% in the assay with MOLT-4 leukemia; 105% with SR leukemia; 98.4% in the assay with RPMI-8226 leukemia; 101% with OVCAR-8 ovarian; 111% in the assay on OVCAR-5 ovarian. Also, the growth in the assay on OVCAR-4 ovarian was 117%; in the assay on SK-OV-3 ovarian, 113%; in the assay on OVCAR-3 ovarian, 99.9%; in the assay with HS 578T breast, 111%; in the assay with NCI/ADR-RES ovarian, 106%.
